Where “and” joins values, the source holds several entries; their conditions need not be identical. Identical values can stand only once. Where a structure was tested more than once in an assay, its records may differ in their call. Calls of active or inactive are those of the source. Rule for the calls: active = hit-call score of the fitted dose curve at least 0.9, where 1 is the maximum; inactive = score below 0.9.
Each compound was assayed on E-selectin (Homo sapiens) (UniProt P16581) (assay: BSK_SAg_Eselectin: BioMAP Diversity Plus: SAg Assay for Eselectin Biomarker Activity (AID 2283091)). Settings: primary human HUVEC with PBMC; actives raise or lower the signal.
Protocol: BSK_SAg is a cell-based, multiplexed-readout assay that uses umbilical vein endothelium and peripheral blood mononuclear cells, a human vascular primary cell co-culture, with measurements taken at 24 hours after chemical dosing in a 96-well plate.BSK_SAg_Eselectin is an assay component measured in the BSK_SAg assay. It measures E-selectin antibody related to regulation of gene expression using ELISA technology.Data from the assay component BSK_SAg_Eselectin was analyzed into 1 assay endpoint. This assay endpoint, BSK_SAg_Eselectin, was analyzed with bidirectional fitting relative to DMSO as the negative control and baseline of activity. Using a type of binding reporter, gain or loss-of-signal activity can be used to understand changes in the signaling as they relate to the gene SELE. Furthermore, this assay endpoint can be referred to as a primary readout, because this assay has produced multiple assay endpoints where this one serves a signaling function. To generalize the intended target to other relatable targets, this assay endpoint is annotated to the cell adhesion molecules intended target family, where the subfamily is selectins.
The levels of cell surface (or secreted, indicated by the prefix "s") biomarker endpoints were measured by ELISA. Overt cytotoxicity to cells in confluent adherent cultures (all systems other than the BT system) was assessed by measuring total protein levels using sulforhodamine B (SRB) staining in parallel cultures at the time of biomarker measurements, indicated as SRB endpoints. For proliferation assays for adherent cell types, individual cell types are cultured at sub-confluence and relative cell numbers quantified by SRB staining at time points optimized for each system (48 h: 3C and CASM3C systems; 72 h: BT and HDF3CGF systems; 96 h: SAg system). SRB was performed by staining cells with 0.1% SRB after fixation with 10% TCA and reading wells at 560 nm.Viability and proliferation of PBMC (T cells) was quantified by Alamar Blue reduction for the SAg and BT systems. For PBMC viability (referred to as PBMC Cytotoxicity within the assay endpoint names), cells were plated (75,000/well in a 96-well plate) and then chemical samples added for 1 h before addition of activators, SEB and TSST-1 (20 ng/mL final concentration each). Cells were incubated for 90 h. Then, Alamar Blue (20 uL/well) (Invitrogen, Cat DAL1100) was added for 6 h, and the plates were read with a fluorescence microplate reader at 546/580 nm (excitation/emission). For PBMC proliferation, cells were plated and activated as above but incubated for only 16 h prior to addition of Alamar Blue. Plates were read after 6 h.

Sequence of E-selectin (Homo sapiens) (P16581 whole entry, looked up): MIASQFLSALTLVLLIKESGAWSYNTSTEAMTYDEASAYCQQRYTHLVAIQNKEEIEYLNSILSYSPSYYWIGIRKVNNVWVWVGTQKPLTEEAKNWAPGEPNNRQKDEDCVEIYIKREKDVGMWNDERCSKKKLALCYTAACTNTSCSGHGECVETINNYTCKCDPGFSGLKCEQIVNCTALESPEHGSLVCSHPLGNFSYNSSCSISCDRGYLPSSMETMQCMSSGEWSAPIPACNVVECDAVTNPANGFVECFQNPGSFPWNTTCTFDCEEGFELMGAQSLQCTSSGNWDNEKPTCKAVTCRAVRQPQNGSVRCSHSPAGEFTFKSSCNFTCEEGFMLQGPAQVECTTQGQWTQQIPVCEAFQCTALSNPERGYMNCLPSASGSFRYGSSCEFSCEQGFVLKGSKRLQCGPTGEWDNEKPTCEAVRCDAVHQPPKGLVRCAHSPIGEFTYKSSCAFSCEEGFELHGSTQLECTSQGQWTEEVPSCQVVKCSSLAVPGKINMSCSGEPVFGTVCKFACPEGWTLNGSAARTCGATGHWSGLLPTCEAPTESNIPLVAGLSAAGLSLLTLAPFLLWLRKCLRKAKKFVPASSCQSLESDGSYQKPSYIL

Q: How did the AC50 turn out when `CCC(=O)O[C@H]1CC[C@H]2[C@@H]3CCC4=CC(=O)CC[C@]4(C)[C@H]3CC[C@]12C` was run?
A: Its AC50 is 34.2 µM (active).

Q: Which outcome does the source give for `CC#Cc1cc(C)nc(Nc2ccccc2)n1` here?
A: Its outcome is “inactive”.

Q: With `Clc1ccc(C(c2ccccc2Cl)C(Cl)(Cl)Cl)cc1` (stereo not given) as the compound, how does the AC50 read?
A: Its AC50 is 24.7 µM (active).

Q: With `Cc1cc2c3c(c1)C(c1ccccc1)=N[C@@H](NC(=O)c1ccncc1)C(=O)N3CC2` as the compound, how does the AC50 read?
A: The AC50 was 4 µM (active).

Q: `ClC(Cl)=C(c1ccc(Cl)cc1)c1ccc(Cl)cc1` was tested. Which AC50 did it give?
A: The AC50 was 32.2 µM (active).

Q: How did the outcome turn out when `Clc1ccc(Cl)cc1` was run?
A: The outcome was “inactive”.

Q: With `Oc1c(Cl)c(Cl)c(Cl)c(Cl)c1Cl` as the compound, how does the AC50 read?
A: The AC50 was 27.3 µM (active).

Q: What about the outcome of the same compound?
A: The outcome was “inactive”.

Q: For `O=C(NC(=O)c1cc(F)c(F)cc1Cl)Nc1cc(F)ccc1N1CCC(C(=O)O)CC1`, which outcome is on record?
A: The outcome was “inactive”.

Q: `Cc1ccccc1CO[C@@H]1C[C@@]2(C(C)C)CC[C@]1(C)O2` was tested. Which outcome did it give?
A: The outcome was “inactive”.

Q: For `O=S(=O)(O)C(F)(F)C(F)(F)C(F)(F)C(F)(F)F`, which outcome is on record?
A: Its outcome is “inactive”.

Q: With `CCSC(=O)N(CC)C1CCCCC1` as the compound, how does the outcome read?
A: Its outcome is “inactive”.

Q: Which AC50 does the source give for `CCOP(=S)(OCC)SCSC(C)(C)C` here?
A: The AC50 was 39 µM (active).

Q: Which AC50 does the source give for `CCCCCCOC(=O)c1ccccc1C(=O)OCCCCCC` here?
A: The AC50 was 32.6 µM (active).

Q: How did the outcome turn out when `CC(C)C(=O)OCC(C)(C)C(OC(=O)C(C)C)C(C)C` (stereo not given) was run?
A: Its outcome is “inactive”.

Q: How did the AC50 turn out when `O=C(O)C(F)(F)C(F)(F)C(F)(F)C(F)(F)C(F)(F)C(F)(F)C(F)(F)C(F)(F)C(F)(F)F` was run?
A: Its AC50 is 34.3 µM (active) and 54.9 µM (active) and 52.9 µM (active).

Q: Which AC50 does the source give for `CCCCCCCCCC[N+](C)(C)CCCCCCCCCC` here?
A: The AC50 was 2.19 µM (active).

Q: For `CN(C)CCO`, which outcome is on record?
A: The outcome was “inactive”.

Q: `O=S(=O)(O)C(F)(F)C(F)(F)C(F)(F)C(F)(F)C(F)(F)C(F)(F)F` was tested. Which outcome did it give?
A: The outcome was “inactive”.

Q: `COc1ccc(O)c(C(C)(C)C)c1` was tested. Which outcome did it give?
A: Its outcome is “inactive”.

Q: Which outcome does the source give for `c1cc2ccc3cccc4ccc(c1)c2c34` here?
A: Its outcome is “inactive”.

Q: Which outcome does the source give for `C1CC2OC2CC1C1CO1` (stereo not given) here?
A: Its outcome is “inactive”.

Q: How did the outcome turn out when `Cc1cccc(C)c1N` was run?
A: Its outcome is “inactive”.

Q: `CCOC(=O)C(O)(c1ccc(Cl)cc1)c1ccc(Cl)cc1` was tested. Which AC50 did it give?
A: Its AC50 is 31.7 µM (active).

Q: Which outcome does the source give for `CCC(C)(CC)c1cc(NC(=O)c2c(OC)cccc2OC)on1` here?
A: Its outcome is “inactive”.

Q: How did the outcome turn out when `Nc1ccc(-c2ccc(N)cc2)cc1` was run?
A: The outcome was “inactive”.

Q: How did the outcome turn out when `N#Cc1ccc(N(CC(N)=O)CC(F)(F)F)cc1C(F)(F)F` was run?
A: Its outcome is “inactive”.

Q: `O=C(O)C(F)(F)C(F)(F)C(F)(F)C(F)(F)C(F)(F)F` was tested. Which outcome did it give?
A: Its outcome is “inactive”.

Q: `COS(=O)(=O)OC` was tested. Which outcome did it give?
A: The outcome was “inactive”.

Q: With `O=NN(c1ccccc1)c1ccccc1` as the compound, how does the outcome read?
A: Its outcome is “inactive”.

Q: With `Cc1cc(O)ccc1Cl` as the compound, how does the outcome read?
A: Its outcome is “inactive”.

Q: With `CCCN(CCC)N=O` as the compound, how does the outcome read?
A: The outcome was “inactive”.

Q: `CCNc1nc(NC(C)C)nc(SC)n1` was tested. Which outcome did it give?
A: Its outcome is “inactive”.

Q: `C[C@]12CCC(=O)C=C1CC[C@@H]1[C@@H]2CC[C@@]2(C)[C@H]1CC[C@]2(C)O` was tested. Which outcome did it give?
A: Its outcome is “inactive”.

Q: Which AC50 does the source give for `ClC1=C(Cl)[C@]2(Cl)[C@@H]3[C@@H](Cl)[C@H]4O[C@H]4[C@@H]3C1(Cl)C2(Cl)Cl` here?
A: Its AC50 is 9.42 µM (active).

Q: With `CCC(C)c1cc([N+](=O)[O-])cc([N+](=O)[O-])c1O` (stereo not given) as the compound, how does the AC50 read?
A: Its AC50 is 14.2 µM (active).

Q: How did the outcome turn out when `O=C(N[C@H]1CN2CCC1CC2)c1cc2ccoc2cn1` was run?
A: The outcome was “inactive”.

Q: With `NS(=O)(=O)C(F)(F)C(F)(F)C(F)(F)C(F)(F)C(F)(F)C(F)(F)C(F)(F)C(F)(F)F` as the compound, how does the AC50 read?
A: The AC50 was 20 µM (active) and 45.5 µM (active) and 49 µM (active).

Q: `CCCCCCCCOC(=O)c1ccccc1C(=O)OCCCCCCCC` was tested. Which outcome did it give?
A: The outcome was “inactive”.

Q: With `Clc1ccc(C(Cl)(Cl)Cl)cc1` as the compound, how does the outcome read?
A: Its outcome is “inactive”.

— PubChem BioAssay (EPA / NIEHS)
